Screening results: PubChem BioAssay, National Center for Advancing Translational Sciences (NCATS)
An excerpt weighted towards active compounds, which were near 2.8% of everything screened.
Pol beta inh = qHTS Assay for Inhibitors of DNA Polymerase Beta; hit rate 1.3% among 340,000; Potency, µM (titrated, usually from 114 µM), for inactives: at the top dose activity change, negative = inhibition, usual class: inhibitors; Pol beta primer extension/strand displacement, fluorescence kinetic; AID 485314, 2010; further: potency means the concentration at half of the fitted maximal effect; on the % scale 0 is the no-effect control and ±100 the full control effect
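Enzyme-only controls used 10 nM Pol beta; buffer lacking enzyme served as negative control. Compound preincubated 15 min, then 50 nM substrate added; 0 and 10 min reads at room temperature.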
WRN inhibitor = qHTS for Inhibitors of WRN Helicase. Bifunctional 3'-5' exonuclease/ATP-dependent helicase WRN (Homo sapiens), Q14191. Potency, µM (series often up to 114 µM), for inactives: top-dose activity change, negative = inhibition, actives largely listed as inhibitors. AID 651768, 2012. WRN helicase unwinding, fluorescent forked duplex, kinetic. hit rate 0.46% among 360,000; further: potency means the concentration at half of the fitted maximal effect; on the % scale 0 is the no-effect control and ±100 the full control effect; nearly all actives have a fitted effect of over 55% in size
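WRN at 20 nM final was preincubated with compound for 15 min at room temperature; reaction started with 100 nM forked duplex oligonucleotide carrying fluorophore and quencher plus 2 mM ATP (final). Unwinding followed kinetically by red fluorescence (ex 525/em 598 nm).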
Pol iota inh = qHTS for Inhibitors of Polymerase Iota | Potency, µM (series often up to 115 µM), without a hit: at the highest dose activity, negative = inhibition, usual class: inhibitors | Pol iota fluorescent replication assay, 10 min | hit rate 1% among 390,000 | DNA polymerase iota (Homo sapiens), Q9UNA4; further: potency means the concentration at half of the fitted maximal effect
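Fluorescent replication assay read twice, at 0 min and 10 min after adding 50 nM (final) substrate. Enzyme (10 nM) and compounds were first incubated 15 min at room temperature; enzyme-free buffer wells were negative controls.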
PI5P4K alpha inh = qHTS for Inhibitors of phosphatidylinositol 5-phosphate 4-kinase (PI5P4K); Phosphatidylinositol 5-phosphate 4-kinase type-2 alpha (Homo sapiens), P48426; PI5P4Kalpha enzyme, ADP-Glo luminescence, 60 min; active compounds read low; max response, %; hit rate 1.2% among 330,000; AID 652105, 2013; active means max response of -50% or lower; inconclusive means between -30% and -50%; inactive means -30% or higher; further: value at the top dose of about 77 µM; on the % scale 0 is the no-effect control and ±100 the full control effect
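Enzyme plus substrate dispensed, test compounds pinned in, then ATP (5 microM final) added. After 60 min at RT, ADP-Glo reagent 1 for 45 min and reagent 2 for 30 min preceded luminescence imaging.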
POLH inh = qHTS for Inhibitors of Polymerase Eta; DNA polymerase eta (Homo sapiens), Q9Y253; recombinant Pol eta, fluorescent DNA replication assay; hit rate 1.2% among 390,000; Potency, µM (titrated, usually from 114 µM), inactives show top-dose activity change, negative = inhibition, most hits filed as inhibitors; further: potency means the concentration at half of the fitted maximal effect; on the % scale 0 is the no-effect control and ±100 the full control effect
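Pol eta (10 nM) was preincubated with compounds for 15 min at room temperature, after which fluorescent replication substrate (50 nM final) was added to start the reaction. Fluorescence was read kinetically at 0 and 10 min.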
Pol kappa inh = qHTS for Inhibitors of Polymerase Kappa; DNA polymerase kappa (Homo sapiens), Q9UBT6; purified Pol kappa, fluorescent DNA synthesis assay, 10 min; Potency, µM (series often up to 107 µM), for inactives: at the top dose activity, negative = inhibition, actives largely listed as inhibitors; hit rate 0.53% among 400,000; AID 588579, 2011; further: potency means the concentration at half of the fitted maximal effect; on the % scale 0 is the no-effect control and ±100 the full control effect
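50 nM final substrate added after 15 min RT preincubation of 10 nM Pol kappa with compound; fluorescence read at 0 and 10 min.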
PGK validate = qHTS for inhibitors of Phosphogylcerate Kinase: Hit Validation Screen | Potency, µM (series often up to 57.5 µM), without a hit: at the highest dose activity change, negative = inhibition, hits mostly inhibitors | hit rate 79% among 500 | shares compounds with Pol kappa inh | TbPGK coupled GAPDH assay, Kinase-Glo luminescence; further: potency means the concentration at half of the fitted maximal effect; on the % scale 0 is the no-effect control and ±100 the full control effect; nearly all actives have a fitted effect of over 65% in size
Target sequence (P07378 whole entry, looked up): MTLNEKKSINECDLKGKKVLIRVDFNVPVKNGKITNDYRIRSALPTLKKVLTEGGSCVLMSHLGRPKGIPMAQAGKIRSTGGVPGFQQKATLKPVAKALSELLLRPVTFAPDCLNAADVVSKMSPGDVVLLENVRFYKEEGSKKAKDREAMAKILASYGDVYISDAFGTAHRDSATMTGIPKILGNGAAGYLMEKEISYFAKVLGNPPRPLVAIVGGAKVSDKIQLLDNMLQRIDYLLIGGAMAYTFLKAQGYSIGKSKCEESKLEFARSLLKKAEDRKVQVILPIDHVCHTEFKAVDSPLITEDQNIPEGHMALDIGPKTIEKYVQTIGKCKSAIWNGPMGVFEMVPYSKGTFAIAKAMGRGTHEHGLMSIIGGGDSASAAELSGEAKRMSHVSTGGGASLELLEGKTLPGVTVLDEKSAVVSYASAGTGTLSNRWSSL
Pol iota confirm = qHTS for Inhibitors of Polymerase Iota: Confirmatory Assay for Cherry-picked Compounds; shares compounds with Pol kappa inh; Pol iota primer extension, TAMRA/BHQ fluorescence; Potency, µM, actives largely listed as inhibitors; hit rate 77% among 1,500; AID 720496, 2013; further: potency means the concentration at half of the fitted maximal effect
The depositor's hits bear a star; ? = inconclusive; . = no result given; [ ] = remark or other dose. Unless noted, the call rests on the fitted dose curve; in most records, active means well fitted curve in the direction sought with a large enough effect; inconclusive means small, poorly fitted or top-dose-only effect, or another doubt; inactive means no such curve, though single readings can be large; an effect the other way counts as inactive or inconclusive.

SMILES	Pol beta inh	WRN inhibitor	Pol iota inh	PI5P4K alpha inh	POLH inh	Pol kappa inh	PGK validate	Pol iota confirm
NC(Cc1cc(I)c(Oc2ccc(O)c(I)c2)c(I)c1)C(=O)O (stereo not given)	.	.	.	.	.	-6%[60.1 µM]	.	.
Cc1cn2c(=O)cc(COc3ccc(Cl)cc3)nc2s1	6%	.	25%	.	4%	2%	.	.
COc1cccc2oc(-c3ccc(O)cc3)cc(=O)c12	.	.	.	.	.	-5%[19.4 µM]	.	.
CC1=CC2=NC(=O)/C(=C\c3ccc(-c4cccc(Cl)c4)o3)C(=N)N2O1	?	-26%	?	-5	5.6µM*	-10%	.	?
COc1cc([N+](=O)[O-])ccc1NC(=O)COC(=O)c1ccc(NC(N)=O)cc1	?	-16%[11.6 µM]	-18%	2	?	-8%	.	42*
CN1C(=O)c2ccccc2Sc2ccc(NC(=O)N3CCN(c4ccccc4)CC3)cc21	-23%	.	-28%	.	-17%	-19%	.	.
Cc1ccc(CNC(=O)CSc2ccsc2[N+](=O)[O-])cc1	38%	-3%[57.1 µM]	-4%	-9	-3%	0%	.	.
Cc1ccc(C(=O)O/N=C(\N)c2nonc2N)cc1	1%	4%	142%	-9	-20%	-1%	23µM*	.
CNc1ccc(/C=C(\CCC(=O)O)c2nc3ccccc3s2)cc1[N+](=O)[O-]	32µM*	?	-1%	-18	13µM*	-15%	.	42*
COc1ccccc1C(=O)Nc1nc2ccccc2s1	-27%	2%	?	?	-5%	14%	16µM*	.
Cc1ccc(CNC(=O)c2nnn(CC(=O)Nc3cc(C)cc(C)c3)c2N)cc1	?	-14%[11.6 µM]	40µM*	-4	?	?	.	34*
O=C(Nc1ccc2c(c1)OCCO2)c1coc2ccccc2c1=O	41%	-16%	6%	-16	?	-4%	4.1µM*	.
COc1ccc(-c2nc3c(C#N)c[nH]n3c2NC2CCCC2)cc1	2%	.	10%	.	-17%	-12%	.	.
O=C(O)c1[nH]c2ccccc2c1C(c1c(F)cccc1Cl)c1c(C(=O)O)[nH]c2ccccc12	-29%	-27%	2%	-5	-3%	-27%	.	.
COc1ccc(C(CCN2CCCCC2)c2c(OC)cc(OC)c3c(-c4ccccc4)cc(=O)oc23)cc1 (stereo not given)	-23%	-2%	-17%	-2	-6%	5%	.	.
CC(NC(=O)C(=O)Nc1c2c(nn1-c1ccc(F)cc1)CSC2)c1ccccc1 (stereo not given)	?	.	?	.	-7%	-1%[60.1 µM]	.	.
O=C(Nc1ccncc1)c1cnn2c1NC(=C1CC1)C=C2C(F)F	.	.	3%	.	.	-25%	.	.
Cc1nc2nc(CNC(=O)OC(C)(C)C)nn2c(C)c1CCC(=O)NCc1ccccc1Cl	3%	.	-4%	.	-4%	-19%	.	.
CCN(CC)CCOc1ccc2c(c1)C(=NO)c1cc(OCCN(CC)CC)ccc1-2	40µM*	35µM*	20µM*	.	?	?	.	75*
Cc1ccc(Cn2cccc2C2=NC(C)(C)CO2)cc1	-6%	.	3%	.	-1%	-2%	.	.
